Most compounds without a hit are left out; they make up all but 2.9% or so of the library.
Rtt109 Vps75 = blocks Candida albicans Rtt109/Vps75 acetyltransferase activity | Q5AAJ8 | purified Rtt109/Vps75, ThioGlo CoA-SH fluorescence, 4 h | inhibition, % at 34.9 µM | 330,000 compounds, 0.16% hits | AID 540336;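 active = inhibition of at least 50% in every replicate; inconclusive = best replicate reaches 50% inhibition but some replicates fall short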
Target sequence (Q5AAJ8 whole entry, looked up): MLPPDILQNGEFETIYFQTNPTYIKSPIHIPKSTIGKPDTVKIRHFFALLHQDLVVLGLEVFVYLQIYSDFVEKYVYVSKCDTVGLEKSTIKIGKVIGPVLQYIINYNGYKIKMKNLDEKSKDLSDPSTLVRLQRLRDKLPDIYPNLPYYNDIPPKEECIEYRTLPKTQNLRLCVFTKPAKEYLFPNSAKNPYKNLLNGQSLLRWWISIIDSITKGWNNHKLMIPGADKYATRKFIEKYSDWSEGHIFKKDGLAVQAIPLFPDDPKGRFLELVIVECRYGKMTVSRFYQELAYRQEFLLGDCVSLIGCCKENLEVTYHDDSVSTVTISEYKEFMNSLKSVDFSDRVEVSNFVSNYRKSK
Myeloid diff 2 = promotes myeloid progenitor differentiation. ER-HoxA9 myeloid progenitors, lysozyme-GFP differentiation, flow cytometry. calls only at 10 µM. 360,000 compounds, 1% hits. AID 624256;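 active = normalized GFP-positive differentiation at or above the plate's own cutoff, the solvent-only control mean plus 3 SD; inconclusive = no clear call, values can overlap the other calls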;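 also: cells exposed to compound for four days before flow analysis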
HGIII-sPLA2 inh = Inhibits HGIII-sPLA2 liposome hydrolysis, primary screen. inhibition, % at 12.2 µM. 370,000 compounds, 0.56% hits. Q9NZ20. AID 743126. QFRET BODIPY PC-A2 liposome hydrolysis, fluorescence;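 active = inhibition above mean plus 3 SD of compounds lying within the high and low control bounds, cut at about 19% in these data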;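 also: 0% = median of test compound wells and 100% = no enzyme DMSO wells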
DAGLB inh = blocks human DAGLB lipase activity; inhibition, % at 5.17 µM; 340,000 compounds, 0.059% hits; Q8NCG7; HEK293T DAGLB membrane lysate, EnzChek fluorogenic substrate; in the data active = inhibition above about 34%;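 also: 0% = enzyme with vehicle and 100% = wells lacking enzyme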
ABHD5-PLIN5 inh = ABHD5-PLIN5 protein interaction inhibition. Split G. princeps luciferase complementation, luminescence, 4 h. AID 602281. 360,000 compounds, 0.78% hits. Q00G26+Q8WTS1. inhibition, % at 4 µM;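 active = inhibition above the mean inhibition across every tested compound plus 3 SD, cut at about 22% in these data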;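 also: 0% = DMSO only wells and the 100% control is not disclosed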
Cardio protect = myocardial damage modulation in H9c2 cells. H9c2 cardiomyocytes, H2O2 injury protection, ATPLite, 2 h. 360,000 compounds, 0.63% hits. AID 588492. protection from H2O2 cell death, % at 20 µM;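 active = compounds giving at least 50% protection of heart cells from peroxide-induced death in the single-dose screen, raw or plate-pattern-corrected value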;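 also: 0% = DMSO wells with peroxide and 100% = DMSO wells without peroxide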
* = called active by the depositor.

COc1ccc(-c2cc(C(F)(F)F)nc(S(=O)(=O)CCCC(=O)Nc3cccc(O)c3)n2)cc1OC was read as Myeloid diff 2 inactive, HGIII-sPLA2 inh -21, ABHD5-PLIN5 inh 23* and Cardio protect -5.
For CCOc1ccc(CCNC(=O)CN(C)S(=O)(=O)c2cccc3nsnc23)cc1OCC the results were Rtt109 Vps75 2, Myeloid diff 2 inactive, HGIII-sPLA2 inh 9, DAGLB inh 2, ABHD5-PLIN5 inh 0 and Cardio protect 6.
`Nc1c(C(=O)C2CC2)sc2nc(-c3ccccc3)cc(C(F)(F)F)c12` gave Rtt109 Vps75 -4, Myeloid diff 2 active, HGIII-sPLA2 inh 0, DAGLB inh -7, ABHD5-PLIN5 inh 1 and Cardio protect -5.
CCOC(=O)Cc1csc(NC(=O)Cc2ccc(Cl)cc2)n1 was read as Rtt109 Vps75 8, Myeloid diff 2 inactive, HGIII-sPLA2 inh -7, DAGLB inh 1, ABHD5-PLIN5 inh 0 and Cardio protect -5.
CCCN1CCN(c2ncnc3c2nnn3Cc2ccccc2)CC1 was read as Rtt109 Vps75 2, Myeloid diff 2 active, HGIII-sPLA2 inh 0, DAGLB inh -3, ABHD5-PLIN5 inh -1 and Cardio protect 8.
`Cc1ccc(S(=O)(=O)Nc2ccc3c(c2)C(=O)N([C@H](C)CO)C[C@H](C)[C@@H](CN(C)C(=O)Nc2ccc(C(F)(F)F)cc2)O3)cc1` gave Rtt109 Vps75 9, Myeloid diff 2 active, HGIII-sPLA2 inh -39, DAGLB inh 1, ABHD5-PLIN5 inh 7 and Cardio protect 8.
`COc1c(Br)cc(/C=N/n2c(-c3ccccc3)n[nH]c2=S)c(O)c1Br` gave Rtt109 Vps75 10, Myeloid diff 2 inactive, HGIII-sPLA2 inh 7, DAGLB inh 6, ABHD5-PLIN5 inh 3 and Cardio protect 64*.
Screening c1csc(-c2nnc(SCc3cccc4ccccc34)o2)c1 returned HGIII-sPLA2 inh -11.
Cc1occc1C(=O)NCc1nc(-c2ccccc2)no1 was read as Rtt109 Vps75 -2, Myeloid diff 2 inactive, HGIII-sPLA2 inh 6, DAGLB inh 0, ABHD5-PLIN5 inh -1 and Cardio protect 1.
Screening CCOc1cc(CNCCc2ccc(S(N)(=O)=O)cc2)ccc1OCc1ccc(Cl)cc1 returned Rtt109 Vps75 2, Myeloid diff 2 inactive, HGIII-sPLA2 inh -30, DAGLB inh 3, ABHD5-PLIN5 inh 28* and Cardio protect -33.
CC(C)=CCN1CCN(Cc2ccc(N3CCNC3=O)cc2)CC1CCO (centres undefined) was read as Rtt109 Vps75 -9, Myeloid diff 2 inactive, HGIII-sPLA2 inh -2, DAGLB inh -1, ABHD5-PLIN5 inh 0 and Cardio protect 2.
O=C(NCc1ccc2c(c1)OCO2)c1n[nH]c(=O)c2ccccc12 was read as Rtt109 Vps75 -9, Myeloid diff 2 inactive, HGIII-sPLA2 inh 2, DAGLB inh -3, ABHD5-PLIN5 inh 3 and Cardio protect 68*.
CCC(=O)NC(c1ccccc1OC)c1ccc2cccnc2c1O (centres undefined) was read as Rtt109 Vps75 -3, DAGLB inh 7, ABHD5-PLIN5 inh 3 and Cardio protect 33.
`COCCC(=O)N1CCC(Oc2ccc(C(=O)N3CCC(N(C)C)C3)cc2)CC1` (centres undefined) gave Rtt109 Vps75 -7, Myeloid diff 2 inactive, HGIII-sPLA2 inh 3, DAGLB inh 0, ABHD5-PLIN5 inh 3 and Cardio protect -1.
O=c1[nH]c2cc3c(cc2cc1CN(Cc1nnnn1CC1CCCO1)C1CCCCC1)OCO3 (centres undefined) was read as Rtt109 Vps75 -28, Myeloid diff 2 inactive, HGIII-sPLA2 inh -5, DAGLB inh 2, ABHD5-PLIN5 inh -5 and Cardio protect 57*.
COCCNc1nc2c(-c3cccc(C(F)(F)F)c3)nnn2c2ccccc12 was read as Rtt109 Vps75 -3, Myeloid diff 2 inactive, HGIII-sPLA2 inh 9, DAGLB inh 1, ABHD5-PLIN5 inh -5 and Cardio protect -17.
Screening C=C1CC(Cn2cc(Br)c(=O)[nH]c2=O)(c2ccc(-c3ccccc3)cc2)OC1=O (centres undefined) returned Rtt109 Vps75 6, Myeloid diff 2 inconclusive, HGIII-sPLA2 inh -12, DAGLB inh 2, ABHD5-PLIN5 inh 54* and Cardio protect -18.
For N#CC1=C(N)Oc2cc3ccccc3cc2C1c1cccnc1 (centres undefined) the results were Rtt109 Vps75 0, Myeloid diff 2 inconclusive, HGIII-sPLA2 inh -8, DAGLB inh 4, ABHD5-PLIN5 inh 9 and Cardio protect -2.
Screening Cc1oc2cc(O)ccc2c(=O)c1Oc1ccccc1 returned Rtt109 Vps75 1, Myeloid diff 2 inactive, HGIII-sPLA2 inh 5, DAGLB inh -2, ABHD5-PLIN5 inh -3 and Cardio protect 7.
`CCOC(=O)c1c(C)n(C)c2ccc(OC)c(NC(=O)c3cccs3)c12` gave Rtt109 Vps75 6, Myeloid diff 2 inactive, HGIII-sPLA2 inh -7, DAGLB inh 0, ABHD5-PLIN5 inh -4 and Cardio protect 2.
CCCN1CCc2c(sc(NC(=S)NC(=O)c3ccccc3)c2C#N)C1 was read as Rtt109 Vps75 inconclusive, Myeloid diff 2 active, HGIII-sPLA2 inh 1, DAGLB inh -56, ABHD5-PLIN5 inh -6 and Cardio protect -1.
For CCc1nc2ccc(C(=O)N3CCCCC3)cn2c1N(CCC(C)C)CCN(C)C the results were Myeloid diff 2 inactive, HGIII-sPLA2 inh -9, ABHD5-PLIN5 inh 6 and Cardio protect 6.
Screening NS(=O)(=O)c1ccc(CCNC(=O)c2ccncc2)cc1 returned Rtt109 Vps75 16, Myeloid diff 2 inactive, HGIII-sPLA2 inh 10, DAGLB inh -4, ABHD5-PLIN5 inh 4 and Cardio protect 6.
`COc1ccc(-c2cc(NC=O)c3ncc(-c4cccc(C(C)=O)c4)n3c2)cc1` gave Myeloid diff 2 inactive, HGIII-sPLA2 inh 11, ABHD5-PLIN5 inh 11 and Cardio protect 65*.
For Cc1cc(C(=O)N/N=C\c2cc(C(C)(C)C)ccc2O)n[nH]1 the results were Rtt109 Vps75 11, Myeloid diff 2 active, DAGLB inh 4, ABHD5-PLIN5 inh -6 and Cardio protect 62*.
